# Measurements reported in PubChem BioAssay (NCATS).
# Where “and” joins values, the source holds several entries; their conditions need not be identical. Identical values can stand only once. Inconclusive results are not listed. Entries that show only a call come without a potency. Calls of active or inactive are those of the source. Unless noted, the call rests on the fitted dose curve; in most records, active means well fitted curve in the direction sought with a large enough effect; inconclusive means small, poorly fitted or top-dose-only effect, or another doubt; inactive means no such curve, though single readings can be large; an effect the other way counts as inactive or inconclusive.
# What was measured:
# [1] = qHTS assay for small molecule agonists of retinoid X receptor alpha signaling (AID 588544; calls by dose curve); settings: HEK293T RXRa-UAS-bla, beta-lactamase reporter, 18 h; 530 nm emission
# [2] = target: Retinoic acid receptor RXR-alpha (Homo sapiens) (UniProt P19793); test: as above; settings: HEK293T RXRa-UAS-bla, beta-lactamase reporter, 18 h; series mostly up to 76.7 µM
# [3] = target: Thyroid hormone receptor beta (Homo sapiens) (UniProt P10828); test: qHTS assay for small molecule agonists of thyroid hormone receptor beta signaling (AID 588545; calls by dose curve); settings: TR-UAS-bla GripTite HEK 293, beta-lactamase ratio, agonist mode, 18 h, percent of T3 response, DMSO as zero; series mostly up to 76.7 µM
# How it was run: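 Agonist-mode beta-lactamase reporter assay, HEK 293 cells, 2% charcoal/dextran FBS; cells plated 4 hrs, compound 18 hrs at 37 C, CCF4 2 hrs RT. Normalized to 10 nM T3 (100%) and DMSO (0%); Hill fit gives EC50, efficacy.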
# [4] = qHTS assay for small molecule antagonists of retinoid X receptor alpha signaling (AID 588546; active means well fitted inhibition curve with a large enough effect in the signal ratio, with a control signal flat, not every such curve was filed as active; the % refers to the signal ratio;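 further: cells stimulated with 9-cis-retinoic acid as agonist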); settings: HEK293T RXRa-UAS-bla, beta-lactamase ratio, antagonist mode; measured here: W530 green channel, cytotoxicity proxy
# How it was run: (§1)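 Beta-lactamase reporter inhibition, read as CCF4 fluorescence ratio (ex 405, em 460/530 nm) after 2 h at RT. HEK293T UAS-bla cells, 2500/well, were stimulated with 9-cis-RA at 500 or 100 nM final alongside test compound for 18 h at 37 C.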
# [5] = target: Retinoic acid receptor RXR-alpha (Homo sapiens) (UniProt P19793); test: as above; settings: HEK293T RXRa-UAS-bla, beta-lactamase ratio, antagonist mode
# How it was run: as §1
# [6] = target: Thyroid hormone receptor beta (Homo sapiens) (UniProt P10828); test: qHTS assay for small molecule antagonists of thyroid hormone receptor beta signaling (AID 588547; active means well fitted inhibition curve with a large enough effect in the signal ratio, with a control signal flat, not every such curve was filed as active; the % refers to the signal ratio;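 further: cells stimulated with 0.4 nM T3 agonist during compound exposure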); settings: TR-UAS-bla HEK293, beta-lactamase ratio, antagonist mode, 18 h
# How it was run: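 TR-UAS-bla GripTite HEK293 cells in 2% charcoal/dextran FBS medium were preincubated 4 h at 37 C, given compound (0.59 nM to 92 uM) plus 0.4 nM T3 (final) for 18 h, then CCF4 for 2 h at RT; Hill fit gave IC50.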
# [7] = target: Voltage-gated inwardly rectifying potassium channel KCNH2 (Homo sapiens) (UniProt Q12809); test: qHTS Assay for Small Molecule Inhibitors of the Human hERG Channel Activity (AID 588834); settings: U2OS BacMam hERG, FluxOR thallium flux fluorescence; series mostly up to 46.1 µM;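 further: U2OS cells transduced with hERG by BacMam; top concentration of the series differs between compounds; lower thallium flux fluorescence means stronger hERG block; nearly all actives have a fitted effect of over 50% in size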
# How it was run: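 Cells were infected with hERG-BacMam virus for 4 hrs at room temperature, grown overnight, then seeded at 2000/well. After dye loading and roughly 10 min compound treatment, thallium influx was triggered and fluorescence recorded.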
# [8] = target: Luciferin 4-monooxygenase (Photinus pyralis) (UniProt P08659); test: Biochemical firefly luciferase enzyme assay for NPC (AID 624030);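 further: purified P. pyralis luciferase at 10 nM with luciferin and ATP substrate; nearly all actives have a fitted effect of over 70% in size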; settings: purified P. pyralis luciferase, luminescence, 5 min; series mostly up to 58.6 µM
# How it was run: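 Counter-screen for direct inhibition of the luciferase enzyme by approved-drug library compounds, run at 10 nM enzyme in 50 mM Tris acetate (final). Luminescence was read within 5 min of enzyme-buffer addition and normalized to PTC124 versus DMSO (0%).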
# [9] = S16 Schwann cell viability assay (CellTiter-Glo assay) (AID 624031); settings: S16 rat Schwann cells viability, 24 h; series mostly up to 57.5 µM;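 further: cellular ATP luminescence as a viability measure; nearly all actives have a fitted effect of over 70% in size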
# How it was run: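 Native S16 rat Schwann cells in DMEM/10% FBS without phenol red were incubated overnight, then exposed to compounds for 24 h at 37 °C/5% CO2. Viability was read as ATP luminescence (CellTiter-Glo), normalized to no-cell wells and DMSO (0%).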
# [10] = S16 Schwann cell PMP22 intronic element firefly luciferase assay (AID 624032); settings: S16 rat Schwann cells, PMP22 element FLuc, 24 h; series mostly up to 57.5 µM; further: nearly all actives have a fitted effect of over 30% in size; further: potency means the concentration at half of the fitted maximal effect
# How it was run: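 Rat S16 Schwann cells stably carrying a PMP22 intronic element-driven Fluc reporter were seeded overnight, then exposed to compounds for 24 h at 37 °C. Luminescence was normalized to PTC124 (positive control) and DMSO (0% activity).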
# Chain of Voltage-gated inwardly rectifying potassium channel KCNH2 (Homo sapiens) (Q12809 whole entry, looked up): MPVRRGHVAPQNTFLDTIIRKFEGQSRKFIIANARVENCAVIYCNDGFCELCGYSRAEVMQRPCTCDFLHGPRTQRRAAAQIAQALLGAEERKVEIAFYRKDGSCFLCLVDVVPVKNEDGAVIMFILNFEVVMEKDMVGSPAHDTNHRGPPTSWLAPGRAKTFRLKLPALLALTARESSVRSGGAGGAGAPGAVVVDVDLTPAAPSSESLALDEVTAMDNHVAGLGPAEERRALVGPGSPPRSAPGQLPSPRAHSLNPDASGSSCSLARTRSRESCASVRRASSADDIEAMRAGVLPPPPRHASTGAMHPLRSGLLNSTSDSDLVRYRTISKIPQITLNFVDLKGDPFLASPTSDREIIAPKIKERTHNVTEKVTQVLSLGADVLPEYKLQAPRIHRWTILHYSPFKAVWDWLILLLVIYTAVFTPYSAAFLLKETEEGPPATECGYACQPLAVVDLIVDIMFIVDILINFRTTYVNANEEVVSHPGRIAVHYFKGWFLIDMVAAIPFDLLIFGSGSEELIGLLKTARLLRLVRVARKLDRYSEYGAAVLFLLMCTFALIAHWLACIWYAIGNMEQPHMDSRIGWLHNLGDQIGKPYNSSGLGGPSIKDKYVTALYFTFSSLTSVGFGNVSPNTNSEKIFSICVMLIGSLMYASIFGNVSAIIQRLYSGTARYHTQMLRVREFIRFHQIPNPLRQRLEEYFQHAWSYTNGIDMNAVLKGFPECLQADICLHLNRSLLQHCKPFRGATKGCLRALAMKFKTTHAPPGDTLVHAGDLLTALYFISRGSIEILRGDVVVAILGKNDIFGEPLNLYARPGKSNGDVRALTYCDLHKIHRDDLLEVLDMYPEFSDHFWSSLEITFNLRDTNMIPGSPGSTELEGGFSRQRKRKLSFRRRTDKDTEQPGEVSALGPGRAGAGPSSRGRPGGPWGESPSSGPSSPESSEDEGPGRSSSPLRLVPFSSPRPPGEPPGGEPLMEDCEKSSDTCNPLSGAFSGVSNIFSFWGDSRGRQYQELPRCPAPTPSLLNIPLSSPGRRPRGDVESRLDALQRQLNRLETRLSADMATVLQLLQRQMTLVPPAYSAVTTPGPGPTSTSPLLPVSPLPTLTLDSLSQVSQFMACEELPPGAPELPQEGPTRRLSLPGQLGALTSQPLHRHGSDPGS
# Chain of Retinoic acid receptor RXR-alpha (Homo sapiens) (P19793 whole entry, looked up): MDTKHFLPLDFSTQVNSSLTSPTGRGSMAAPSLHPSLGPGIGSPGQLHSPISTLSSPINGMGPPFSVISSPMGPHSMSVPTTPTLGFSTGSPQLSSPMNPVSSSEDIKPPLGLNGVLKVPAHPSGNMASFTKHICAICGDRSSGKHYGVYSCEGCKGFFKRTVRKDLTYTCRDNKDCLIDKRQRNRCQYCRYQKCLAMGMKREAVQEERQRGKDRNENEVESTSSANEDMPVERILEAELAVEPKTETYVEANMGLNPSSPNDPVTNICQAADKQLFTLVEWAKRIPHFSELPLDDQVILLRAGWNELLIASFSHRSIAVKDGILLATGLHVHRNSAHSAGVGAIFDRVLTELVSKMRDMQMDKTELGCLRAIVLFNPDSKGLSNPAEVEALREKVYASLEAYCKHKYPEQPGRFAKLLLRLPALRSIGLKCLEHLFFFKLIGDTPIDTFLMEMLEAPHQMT
# Chain of Luciferin 4-monooxygenase (Photinus pyralis) (P08659 whole entry, looked up): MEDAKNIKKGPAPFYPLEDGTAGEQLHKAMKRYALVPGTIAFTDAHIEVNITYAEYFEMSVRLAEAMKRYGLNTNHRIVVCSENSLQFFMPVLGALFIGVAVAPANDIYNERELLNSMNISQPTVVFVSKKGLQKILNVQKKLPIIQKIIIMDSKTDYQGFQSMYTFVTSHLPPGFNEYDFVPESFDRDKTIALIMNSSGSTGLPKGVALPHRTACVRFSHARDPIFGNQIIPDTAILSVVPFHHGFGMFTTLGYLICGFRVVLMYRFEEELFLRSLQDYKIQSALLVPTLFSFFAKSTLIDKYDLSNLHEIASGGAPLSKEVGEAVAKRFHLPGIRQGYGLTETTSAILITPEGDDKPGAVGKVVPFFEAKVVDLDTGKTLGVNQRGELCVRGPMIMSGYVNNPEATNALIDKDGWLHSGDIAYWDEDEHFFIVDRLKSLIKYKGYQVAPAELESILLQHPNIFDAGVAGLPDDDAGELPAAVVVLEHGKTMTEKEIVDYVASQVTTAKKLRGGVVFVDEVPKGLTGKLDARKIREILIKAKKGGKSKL
# Chain of Thyroid hormone receptor beta (Homo sapiens) (P10828 whole entry, looked up): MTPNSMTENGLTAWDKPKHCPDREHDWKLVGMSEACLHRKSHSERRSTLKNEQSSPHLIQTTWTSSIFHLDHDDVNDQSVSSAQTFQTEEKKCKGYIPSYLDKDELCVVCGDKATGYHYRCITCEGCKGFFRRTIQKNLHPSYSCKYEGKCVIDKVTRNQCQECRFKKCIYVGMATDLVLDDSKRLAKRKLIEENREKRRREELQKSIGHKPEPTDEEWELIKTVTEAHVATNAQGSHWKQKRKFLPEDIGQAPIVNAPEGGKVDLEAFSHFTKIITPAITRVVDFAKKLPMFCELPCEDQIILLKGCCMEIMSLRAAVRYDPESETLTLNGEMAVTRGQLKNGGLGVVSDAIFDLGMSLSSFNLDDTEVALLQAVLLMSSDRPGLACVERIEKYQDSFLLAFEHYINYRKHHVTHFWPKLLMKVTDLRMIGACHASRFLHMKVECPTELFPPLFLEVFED
SMILES,max response [1],outcome [2],outcome [3],max response [4],max response [5],activity change % (negative = inhibition) [6],Potency [7],Potency [8],outcome [9],Potency [10]
CCCCCC(N)=O,-21.2%,inactive,inactive,-2.91%,-2.1% (inactive),-10.5% (inactive),inactive,inactive,inactive,14.4 µM (active)
CC(=O)OCC(COC(C)=O)OC(C)=O,-12.6% and -13.8%,inactive,inactive,-8.38%,4.6% (inactive),-1.64% (inactive) and -0.0126% (inactive),inactive,inactive,inactive,inactive
O=C(OOC(=O)c1ccccc1)c1ccccc1,-15.8%,inactive,inactive,-16.7%,10.6% (inactive),,,inactive,inactive,
C=CCNC(N)=S,14.7%,inactive,inactive,-1.13%,-16.9% (inactive),-17.1% (inactive),inactive,inactive,inactive,inactive
CC(=O)Nc1ccc(C(=O)O)cc1,-5.85%,inactive,inactive,-6.58%,1.7% (inactive),2.92% (inactive),inactive,inactive,,inactive
OC[C@@H](O)[C@@H](O)[C@H](O)[C@H](O)CO,-0.766%,inactive,inactive,-16.3%,13.9% (inactive),-14.9% (inactive),,inactive,,inactive
CCCCCCCC(=O)OCC(COC(=O)CCCCCCC)OC(=O)CCCCCCC,-2.18%,inactive,inactive,-12.4%,4.61% (inactive),-4.42% (inactive),inactive,inactive,,inactive
CCCC(O)C(CC)CO (stereo not given),-0.667%,inactive,inactive,-4.1%,8.72% (inactive),10.7% (inactive),inactive,inactive,,inactive
CC(=O)NS(=O)(=O)c1ccc(N)cc1,-19.7%,inactive,inactive,-14.4%,16.1% (inactive),-0.298% (inactive),,inactive,inactive,inactive
Nc1ccc(S(=O)(=O)c2ccc(N)cc2)cc1,9.37%,inactive,inactive,-11.9%,-26.2% (inactive),-17.4% (inactive) and -7.69% (inactive),inactive,inactive,inactive,
